In PubChem BioAssay AID1159580 (chemical genetic matrix, 2015):
“And” between values parts separate entries of the source, which are not always exact repeats. Equal entries are not always repeated. Hit rate of the full screen: of about 5,500 compounds, about 2,000 (36%) were called active. Roughly 18% stayed inconclusive and do not appear here. Rule as the data show it: active = normalized growth mostly below about 0.91 (no sharp cut-off); inconclusive = no clear call, values can overlap the other calls; inactive = mostly above about 0.92. The list shows a part of the results.

Assay: chemical genetic growth profiling, strain panel (AID 1159580);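 also: tested at 20 µM; growth read once vehicle control cultures reached saturation at 30 °C; 1 = growth at the plate median or of vehicle wells; lower values mean less growth of the strain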
Details: S. cerevisiae deletion strains, growth OD

For Cc1cc2cc3c(C)cc(=O)oc3c(C)c2o1, the normalized growth (locus YAL013W, strain DEP1, stronger effect = lower value) was 0.965 (inactive), the normalized growth (locus YAL021C, strain ccr4, stronger effect = lower value) was 0.992 (inactive) and the normalized growth (locus YAL026C, strain drs2, stronger effect = lower value) was 0.949 (inactive). The normalized growth (locus YAL030W, strain snc1, stronger effect = lower value) was 1.01 (inactive), the normalized growth (locus YBL061C, strain skt5, stronger effect = lower value) was 0.997 (inactive) and the normalized growth (locus YBR009C, strain hhf1, stronger effect = lower value) was 0.937 (inactive). For the same compound, the normalized growth (locus YBR021W, strain FUR4, stronger effect = lower value) was 1 (inactive), the normalized growth (locus YBR023C, strain chs3, stronger effect = lower value) was 0.968 (inactive) and the normalized growth (locus YBR171W, strain sec66, stronger effect = lower value) was 0.959 (inactive). The normalized growth (locus YBR229C, strain ROT2, stronger effect = lower value) was 0.967 (inactive), the normalized growth (locus YBR231C, strain swc5, stronger effect = lower value) was 0.993 (inactive) and the normalized growth (locus YBR279W, strain paf1, stronger effect = lower value) was 0.949 (inactive). For the same compound, the normalized growth (locus YCL011C, strain gbp2, stronger effect = lower value) was 0.955 (inactive), the normalized growth (locus YCL016C, strain dcc1, stronger effect = lower value) was 0.939 (inactive) and the normalized growth (locus YCL029C, strain bik1, stronger effect = lower value) was 0.958 (inactive). The normalized growth (locus YCL061C, strain MRC1, stronger effect = lower value) was 1 (inactive), the normalized growth (locus YCL069W, strain vba3, stronger effect = lower value) was 0.955 (inactive) and the normalized growth (locus YCR088W, strain abp1, stronger effect = lower value) was 0.987 (inactive). The normalized growth (locus YDL005C, strain med2, stronger effect = lower value) was 0.993 (inactive), the normalized growth (locus YDL035C, strain GPR1, stronger effect = lower value) was 0.92 (inactive) and the normalized growth (locus YDL040C, strain nat1, stronger effect = lower value) was 1 (inactive). For the same compound, the normalized growth (locus YDL074C, strain BRE1, stronger effect = lower value) was 0.832 (inactive), the normalized growth (locus YDL101C, strain DUN1, stronger effect = lower value) was 0.933 (inactive) and the normalized growth (locus YDL134C, strain PPH21, stronger effect = lower value) was 0.951 (inactive). The normalized growth (locus YDL185W, strain tfp1, stronger effect = lower value) was 0.958 (inactive), the normalized growth (locus YDL192W, strain arf1, stronger effect = lower value) was 0.966 (inactive) and the normalized growth (locus YDR001C, strain nth1, stronger effect = lower value) was 0.984 (inactive). The normalized growth (locus YDR069C, strain doa4, stronger effect = lower value) was 1.02 (inactive), the normalized growth (locus YDR101C, strain arx1, stronger effect = lower value) was 0.951 (inactive) and the normalized growth (locus YDR137W, strain rgp1, stronger effect = lower value) was 1.03 (inactive). The normalized growth (locus YDR150W, strain NUM1, stronger effect = lower value) was 0.993 (inactive), the normalized growth (locus YDR159W, strain sac3, stronger effect = lower value) was 0.996 (inactive) and the normalized growth (locus YDR162C, strain NBP2, stronger effect = lower value) was 0.956 (inactive). The normalized growth (locus YDR195W, strain ref2) was 1.28 [resistant] (active), the normalized growth (locus YDR297W, strain sur2, stronger effect = lower value) was 1.01 (inactive) and the normalized growth (locus YDR318W, strain mcm21, stronger effect = lower value) was 0.94 (inactive). The normalized growth (locus YDR334W, strain swr1, stronger effect = lower value) was 1 (inactive), the normalized growth (locus YDR335W, strain msn5, stronger effect = lower value) was 1 (inactive) and the normalized growth (locus YDR388W, stronger effect = lower value) was 0.956 (inactive). The normalized growth (locus YDR392W, strain spt3, stronger effect = lower value) was 0.875 (inactive), the normalized growth (locus YDR502C, strain sam2, stronger effect = lower value) was 0.957 (inactive) and the normalized growth (locus YEL003W, strain gim4, stronger effect = lower value) was 0.972 (inactive). For the same compound, the normalized growth (locus YEL037C, strain rad23, stronger effect = lower value) was 0.949 (inactive), the normalized growth (locus YEL061C, strain CIN8 (second series), stronger effect = lower value) was 0.989 (inactive) and the normalized growth (locus YEL061C, strain CIN8, stronger effect = lower value) was 0.98 (inactive). The normalized growth (locus YER015W, strain faa2, stronger effect = lower value) was 0.981 (inactive), the normalized growth (locus YER016W, strain bim1, stronger effect = lower value) was 1 (inactive) and the normalized growth (locus YER110C, stronger effect = lower value) was 0.969 (inactive). The normalized growth (locus YER111C, strain swi4, stronger effect = lower value) was 0.991 (inactive), the normalized growth (locus YER155C, strain BEM2 (second series), stronger effect = lower value) was 0.926 (inactive) and the normalized growth (locus YER155C, strain BEM2, stronger effect = lower value) was 0.982 (inactive). The normalized growth (locus YER167W, strain BCK2, stronger effect = lower value) was 0.975 (inactive), the normalized growth (locus YFR010W, strain ubp6, stronger effect = lower value) was 0.965 (inactive) and the normalized growth (locus YGL078C, strain dbp3, stronger effect = lower value) was 0.982 (inactive). For the same compound, the normalized growth (locus YGL086W, strain mad1, stronger effect = lower value) was 0.973 (inactive), the normalized growth (locus YGL167C, strain pmr1, stronger effect = lower value) was 1.01 (inactive) and the normalized growth (locus YGL173C, strain kem1, stronger effect = lower value) was 0.997 (inactive). For the same compound, the normalized growth (locus YGL227W, strain vid30, stronger effect = lower value) was 0.999 (inactive), the normalized growth (locus YGL240W, strain doc1, stronger effect = lower value) was 0.98 (inactive) and the normalized growth (locus YGL248W, strain PDE1, stronger effect = lower value) was 0.929 (inactive). The normalized growth (locus YGL253W, strain hxk2, stronger effect = lower value) was 0.953 (inactive), the normalized growth (locus YGR078C, strain PAC10, stronger effect = lower value) was 0.879 (inactive) and the normalized growth (locus YGR135W, strain pre9, stronger effect = lower value) was 0.905 (inactive). For the same compound, the normalized growth (locus YGR229C, strain SMI1, stronger effect = lower value) was 0.867 (inactive), the normalized growth (locus YGR252W, strain gcn5, stronger effect = lower value) was 0.917 (inactive) and the normalized growth (locus YHR013C, strain ard1, stronger effect = lower value) was 0.877 (inactive). For the same compound, the normalized growth (locus YHR027C, strain rpn1, stronger effect = lower value) was 1 (inactive), the normalized growth (locus YHR030C, strain SLT2, stronger effect = lower value) was 0.908 (active) and 0.94 (inactive) and the normalized growth (locus YHR079C, strain IRE1 (second series), stronger effect = lower value) was 0.981 (inactive). The normalized growth (locus YHR079C, strain IRE1, stronger effect = lower value) was 0.948 (inactive), the normalized growth (locus YHR094C, strain hxt1, stronger effect = lower value) was 0.992 (inactive) and the normalized growth (locus YHR129C, strain ARP1, stronger effect = lower value) was 0.967 (inactive). For the same compound, the normalized growth (locus YHR142W, strain chs7, stronger effect = lower value) was 0.944 (inactive), the normalized growth (locus YHR200W, strain rpn10, stronger effect = lower value) was 0.941 (inactive) and the normalized growth (locus YIL066C, strain RNR3, stronger effect = lower value) was 0.918 (inactive). For the same compound, the normalized growth (locus YIL073C, strain SPO22, stronger effect = lower value) was 0.888 (inactive), the normalized growth (locus YIL125W, strain kgd1, stronger effect = lower value) was 1 (inactive) and the normalized growth (locus YIR030C, strain dcg1, stronger effect = lower value) was 0.988 (inactive). The normalized growth (locus YJL092W, strain hpr5, stronger effect = lower value) was 0.978 (inactive), the normalized growth (locus YJL095W, strain BCK1 (second series), stronger effect = lower value) was 0.988 (inactive) and the normalized growth (locus YJL095W, strain BCK1, stronger effect = lower value) was 0.752 (active) and 0.891 (inactive). The normalized growth (locus YJL115W, strain asf1, stronger effect = lower value) was 0.991 (inactive), the normalized growth (locus YJL129C, strain trk1, stronger effect = lower value) was 1.02 (inactive) and the normalized growth (locus YJL134W, strain LCB3, stronger effect = lower value) was 0.977 (inactive). The normalized growth (locus YJL154C, strain vps35, stronger effect = lower value) was 0.99 (inactive), the normalized growth (locus YJL164C, strain tpk1, stronger effect = lower value) was 0.95 (inactive) and the normalized growth (locus YJL166W, strain qcr8, stronger effect = lower value) was 0.989 (inactive). The normalized growth (locus YJL187C, strain SWE1 (second series), stronger effect = lower value) was 0.91 (inactive), the normalized growth (locus YJR043C, strain POL32, stronger effect = lower value) was 0.89 (inactive) and the normalized growth (locus YJR066W, strain TOR1, stronger effect = lower value) was 0.89 (inactive). The normalized growth (locus YJR075W, strain HOC1, stronger effect = lower value) was 0.946 (inactive).
